Laboratory results from PubChem BioAssay AID624257 (Broad Institute, 2012).
Entries with a potency or affinity are not part of this list. Calls of active or inactive are those of the source.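 How the source made its calls: active means compound slowing PglD reaction, half-maximal concentration at most twice top tested dose, in every test run; inconclusive means test runs disagree, or weak flat or poorly fitted curves; inactive means the rest.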

These compounds were tested against PglD acetyltransferase (Campylobacter jejuni) (UniProt O86157) (assay: inhibition of C. jejuni PglD N-acetyltransferase – biochemical, DTNB absorbance, cherry-picked samples, set 2, dose response (AID 624257)). Settings: Purified PglD, DTNB absorbance 412 nm, CoA release; series mostly up to 19.5 µM.
PglD acetyltransferase (Campylobacter jejuni), sequence (O86157 1-203): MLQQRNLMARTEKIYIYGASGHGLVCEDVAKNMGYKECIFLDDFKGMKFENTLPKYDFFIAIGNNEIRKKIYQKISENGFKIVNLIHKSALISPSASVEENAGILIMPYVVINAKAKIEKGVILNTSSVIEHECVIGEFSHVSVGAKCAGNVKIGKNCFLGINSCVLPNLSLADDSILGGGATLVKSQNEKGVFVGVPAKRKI

outcome, inactive:
CCc1ccc(N=C2NC(=O)/C(=C/c3cc(Br)c(OCC(=O)O)c(OC)c3)S2)cc1
CCn1c(SCc2nc3sc(C(=O)O)c(C)c3c(=O)[nH]2)nc2ccccc21
C=CC1=C(C(=O)O)N2C(=O)[C@@H](NC(=O)/C(=N/OCC(=O)O)c3csc(N)n3)[C@H]2SC1
